Most compounds without a hit are left out; they make up all but 19% or so of the library.
KB-3-1 cytotox = qHTS assay for MDR1-selective chemotherapeutics: Primary screen using the parental adenocarcinoma cell KB-3-1; KB-3-1 viability, CellTiter-Glo ATP luminescence, 72 h; Potency, µM (series often up to 46.1 µM), most hits filed as cytotoxic; 1.4% of 400,000 active; AID 1347075, 2019; further: nearly all actives have a fitted effect of over 60% in size
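Multi-concentration cytotoxicity screen in KB-3-1 cells grown in DMEM lacking phenol red with 10% FBS. After 72 h at 37 °C with compound, ATP-dependent luminescence was recorded.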
DT40 TDP1 CPT = qHTS for Inhibitors of human tyrosyl-DNA phosphodiesterase 1 (TDP1): qHTS in cells in presence of CPT; Potency, µM (titrated, usually from 46.2 µM), for the others: at the highest dose activity change, negative = growth inhibition, hits mostly inhibitors; chicken DT40 Tdp1-/-;hTDP1 cells + 20 nM CPT, ATP luminescence, 48 h; 12% of 420,000 active; AID 686979, 2013; further: nearly all actives have a fitted effect of over 55% in size
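Cell growth measured by CellTiter-Glo luminescence after a minimum 48 h, 37 C compound exposure with 20 nM CPT in Tdp1-knockout DT40 cells stably expressing hTDP1, seeded 400/well; qHTS titration format.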
DT40 TDP1 no CPT = qHTS for Inhibitors of human tyrosyl-DNA phosphodiesterase 1 (TDP1): qHTS in cells in absence of CPT; DT40 Tdp1-/- hTDP1 cells, no CPT, ATP luminescence, 48 h; Potency, µM (highest dose often 46.2 µM), without a hit: at the highest dose activity change, negative = growth inhibition, most hits filed as inhibitors; 15% of 420,000 active; further: nearly all actives have a fitted effect of over 55% in size
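Readout: luminescence from CellTiter-Glo after 30 min in the dark at RT. Cells: DT40 Tdp1-/- with stable hTDP1, 400/well. Exposure: compounds alone, ≥48 hr, 37 °C.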
KB-V1 cytotox = qHTS assay for MDR1-selective chemotherapeutics: Primary screen using the drug-selected MDR subline cells KB-V1. 3.4% of 400,000 active. KB-V1 MDR cells viability, CellTiter-Glo, 72 h. Potency, µM (highest dose often 46.1 µM), actives largely listed as cytotoxic; further: nearly all actives have a fitted effect of over 60% in size
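Cytotoxicity via CellTiter-Glo luminescence after 72 h compound exposure at 37 degrees C. Cells: drug-selected KB-V1 line, DMEM phenol-red free plus 10% FBS. Compounds tested at multiple concentrations; normalized data fitted to concentration-effect curves.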
HT1080 IDH1KD tx = qHTS for induction of synthetic lethality in tumor cells producing 2HG: qHTS for the HT-1080-IDH1KD cell line. HT-1080 IDH1 knockdown viability, ATP luminescence, 48 h. 2% of 360,000 active. Potency, µM (top dose mostly 46.1 µM), without a hit: at the highest dose activity, negative = toxicity, actives largely listed as cytotoxic;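 further: 0% = DMSO wells and -100% = cell-free medium wells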
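Knockdown cells (IDH1KD HT-1080) received compounds 2 h after plating at 750 cells/well and were kept 48 h at 37 °C in 5% FBS RPMI. A CellTiter-Glo luminescence read gave % activity for curve fitting.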
HT1080-NT tox = qHTS for induction of synthetic lethality in tumor cells producing 2HG: qHTS for the HT-1080-NT fibrosarcoma cell line; 1.6% of 360,000 active; Potency, µM (doses to about 46.1 µM), without a hit: at the top dose activity, negative = less viability, usual class: cytotoxic; HT-1080-NT fibrosarcoma viability, CellTiter-Glo ATP luminescence, 48 h; AID 686970, 2013;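 further: NT is the 2HG producing partner of a matched IDH1 knockdown line; 0% = DMSO-treated cells and -100% = media-only wells without cells; nearly all actives have a fitted effect of over 55% in size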
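Toxicity toward the 2HG-producing NT line was scored as %Activity, normalised to DMSO and no-cell wells, from CellTiter-Glo luminescence after 48 hours' treatment.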
* = called active by the depositor; i = inactive; ? = inconclusive; / = no result shown; [ ] = dose if it differs, or a comment. The call rests on the fitted dose curve; in most records, active means well fitted curve in the direction sought with a large enough effect; inconclusive means small, poorly fitted or top-dose-only effect, or another doubt; inactive means no such curve, though single readings can be large; an effect the other way counts as inactive or inconclusive. Unless noted, on the % scale 0 is the no-effect control and ±100 the full control effect; potency means the concentration at half of the fitted maximal effect.

SMILES	KB-3-1 cytotox	DT40 TDP1 CPT	DT40 TDP1 no CPT	KB-V1 cytotox	HT1080 IDH1KD tx	HT1080-NT tox
O=C1CC(c2cccc(Cl)c2)Cc2nc(N3CCOCC3)ncc21 (stereo unspecified)	i	?	21µM*	i	0%	-2%
NC(=O)c1c(NC(=O)c2ccncc2)sc2c1CCCCCC2	i	-12%	?	i	-11%	0%
Cc1nnsc1NC(=O)OCc1ccc(C(F)(F)F)cc1	?	?	?	?	-11%	0%
CCCCN1C(=O)Nc2ccccc2S1(=O)=O	i	-17%	-11%	i	13%	11%
Cc1ccc(-n2c(N)c(C#N)c(-c3ccc(Cl)cc3)c(C#N)c2=O)cc1	i	?	-19%	i	-19%	-14%
CN1CCN(S(=O)(=O)c2ccc3ccccc3c2)CC1	i	1%	1%	i	-3%	-1%
O=C(CSc1nc2c([nH]c3ccccc32)c(=O)n1-c1cccc(C(F)(F)F)c1)N1CCCC1	i	3%	0%	?	/	/
CCN1CCN(c2cc(C)c3cc(NC(=O)CCC(=O)Nc4ccc(OC)c(OC)c4)ccc3n2)CC1	i	-1%	-23%	i	-3%	11%
COC(=O)c1[nH]c2cc(OC)c(OC)cc2c1NC(=O)c1cccc(OC)c1	i	?	21µM*	?	9%	8%
CC(C)[C@H]1CN=C2N(CCNC(=O)CCC3CCCCC3)[C@H](Cc3ccc(O)cc3)CN21	i	13µM*	8.2µM*	i	-17%	-12%
O=C1CCC/C1=C\c1ccccc1	i	0%	-2%	i	4%	-2%
CCN(CC)CCNc1ccnc2cc(Cl)ccc12	i	-21%	-22%	?	?	?
COCCCn1c(=O)c2ccccc2n(CC(=O)Nc2ccc3c(c2)OCCO3)c1=O	i	3%	0%	i	19%	15%
CCOC(=O)c1c(NC(=O)OC)sc2c1CCC2	i	-9%	-1%	i	1%	-2%
COc1ccc2oc(C(=O)OCC(=O)N3CCCCC3)c(C)c2c1	i	-20%	-4%	i	-1%	-8%
C/C(=N\Nc1nc2ccccc2c(=O)n1O)c1ccco1	21µM*	-27%	?	15µM*	-26%	-3%
CC(=O)N(CC(=O)O)c1ccccc1C(=O)O	i	-13%	-23%	i	20%	9%
O=C(Nc1ccc(Br)cn1)c1cccc(-c2cc3ccccc3oc2=O)c1	?	?	?	i	23µM*	?
Cc1ccc(NC(=O)C(C)OC(=O)Cn2cnc3ccccc3c2=O)cc1 (stereo unspecified)	i	-9%	-9%	i	5%	7%
Cn1c(=O)c(C(=O)NNC(=O)c2ccccc2Cl)c(O)c2ccccc21	i	?	18µM*	?	-28%	-26%
CC(C)COc1ccc(-c2nn(-c3ccccc3)cc2CO)cc1	i	21µM*	?	i	-8%	-2%
Cc1ccc(-n2c(SCC(=O)N3CCCCC3)nc(O)c(Cc3ccccc3)c2=O)cc1	i	?	12µM*	i	0%	2%
Cc1cc(C)c(NC(=O)Cn2c(=O)nc(-c3ccccc3)c3cc(Cl)ccc32)c(C)c1	/	5%	?	/	/	/
Cc1ccc(Oc2ccc(/C=N/O)cn2)cc1	i	23µM*	16µM*	i	13%	1%
Cc1c(Cl)ccc2sc(N3CCN(C(=O)CS(=O)(=O)c4ccccc4)CC3)nc12	i	6.5µM*	4.1µM*	i	/	/
SMILES	KB-3-1 cytotox	DT40 TDP1 CPT	DT40 TDP1 no CPT	KB-V1 cytotox	HT1080 IDH1KD tx	HT1080-NT tox
O=C(C1CCN(S(=O)(=O)c2ccc3c(c2)OCCO3)CC1)N1CCc2ccccc21	i	?	21µM*	?	-1%	6%
COc1ccc(-n2c(=O)c(-c3cccc(C#N)c3)nc3cnc(N4CCNCC4)nc32)cc1	/	4%	-15%	/	/	/
COCCNc1nc2cc(-c3ccccc3C)sc2c(=O)n1C	i	18µM*	?	i	-5%	-7%
Cn1c(=O)c(C(=O)CCl)c(N)n(CC2CC2)c1=O	i	23µM*	18µM*	i	3%	5%
CC(C)[C@H](N)c1nnc2n1N=C(c1ccc(Cl)cc1)CS2	i	-7%	0%	i	0%	3%
CCc1ccc(N(CC)C(=O)c2ccc3c(=O)n4c(nc3c2)CCCCC4)cc1	/	?	16µM*	/	/	/
CCOC(=O)c1c(NC(=O)c2cc(=O)c3ccc(C)cc3o2)sc(C)c1C	i	-9%	-2%	i	/	/
COc1cccc(C(=O)NNC(=O)c2ccc3ccccc3c2O)c1	?	?	9.2µM*	?	-17%	-12%
COc1cccc(C(=O)/C=C/Nc2ccc(S(=O)(=O)Nc3ccc(C(C)=O)cc3)cc2)c1	i	?	16µM*	?	-13%	-5%
CCO[C@@H]1OC(C(=O)NCc2nc3ccccc3[nH]2)=C[C@H](C2CC2)[C@H]1CCCO	5.2µM*	4.6µM*	2.9µM*	i	?	18µM*

Assay outcomes (PubChem)
